PNC assembly inh – High Content Assay for Compounds that inhibit the Assembly of the Perinucleolar Compartment | activity change (PNC), negative = inhibition, % at 10 µM | AID 2417, 2010 | 3.1% of 140,000 active | PC3M PTB-GFP, PNC prevalence imaging, 16 h; active compounds read low;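 active = readout at or below -70, meaning at least 70% loss of cells showing the perinucleolar compartment, a nuclear body marking cancer cells; inconclusive = readout between -30 and a set limit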;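 note: plate controls were DMSO wells for no effect and camptothecin positive control wells for full effect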
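PC3M cells stably expressing PTB-GFP, 750–1000 cells/well, treated 16 h at 37 °C with compound (23 nl of library stock), in duplicate. After paraformaldehyde fixation and Hoechst stain, imaged at 20x; PNC prevalence scored by image analysis.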
HPGD inh – qHTS Assay for Inhibitors of HPGD (15-Hydroxyprostaglandin Dehydrogenase); 15-hydroxyprostaglandin dehydrogenase [NAD(+)] (Homo sapiens), P15428; purified HPGD, NADH fluorescence kinetic, PGE2 substrate; Potency, µM, for the others: at the highest dose activity change, negative = inhibition, usual class: inhibitors; 4.3% of 150,000 active; active = well fitted inhibition curve with a large enough effect, not every such curve was filed as active; inconclusive = small, poorly fitted or top-dose-only effect, or another doubt; inactive = no such curve, though single readings can be large or run the other way; note: potency is the fitted concentration of half-maximal effect
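20 nM HPGD preincubated 15 min at room temperature with compound in 50 mM Tris-HCl pH 8, 0.01% Tween 20. Started with 1 mM NAD+ and 30 uM prostaglandin E2; NADH fluorescence (360/450 nm) read 5 times over 30-s intervals, last minus first.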
NPSR antag – qHTS Assay for Antagonists of the Neuropeptide S Receptor: cAMP Signal Transduction. CHO-NPSR cells, cAMP TR-FRET, antagonist mode. Potency, µM (series often up to 38.3 µM), for inactives: at the highest dose activity change, negative = inhibition, hits mostly inhibitors. 1% of 220,000 active; note: potency is the fitted concentration of half-maximal effect; nearly all actives have a fitted effect of over 50% in size
Target sequence (Q6W5P4 whole entry, looked up): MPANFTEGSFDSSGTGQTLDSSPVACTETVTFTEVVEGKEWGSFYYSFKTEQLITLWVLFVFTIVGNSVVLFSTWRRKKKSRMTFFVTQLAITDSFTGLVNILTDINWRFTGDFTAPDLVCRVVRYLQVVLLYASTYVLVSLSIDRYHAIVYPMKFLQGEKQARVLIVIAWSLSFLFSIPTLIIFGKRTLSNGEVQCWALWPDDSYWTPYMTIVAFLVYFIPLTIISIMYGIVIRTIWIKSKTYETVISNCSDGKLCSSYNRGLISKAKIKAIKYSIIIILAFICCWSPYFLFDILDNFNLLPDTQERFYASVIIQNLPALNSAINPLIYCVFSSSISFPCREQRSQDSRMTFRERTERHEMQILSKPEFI
IMPase cell inh – qHTS Assay for Identifying the Cell-Membrane Permeable IMPase Inhibitors; CHO-M1 cells, IP1 accumulation, HTRF TR-FRET ratio; inhibition (IP1 accumulation), % at 46.1 µM; 120,000 tested, under 10 active; AID 901, 2007; active = well fitted curve in the direction sought with a large enough effect in the signal ratio, not every such curve was filed as active; inconclusive = small, poorly fitted or top-dose-only effect, or a change in a side signal; inactive = no such curve, though single readings can be large or run the other way; the % refers to the signal ratio;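 note: cells stimulated with carbachol in lithium chloride buffer; plate controls were DMSO basal wells for no effect and reference inhibitor wells for full effect; higher means more IMPase inhibition seen as more IP1 and lower FRET ratio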
Target sequence (P97697 whole entry, looked up): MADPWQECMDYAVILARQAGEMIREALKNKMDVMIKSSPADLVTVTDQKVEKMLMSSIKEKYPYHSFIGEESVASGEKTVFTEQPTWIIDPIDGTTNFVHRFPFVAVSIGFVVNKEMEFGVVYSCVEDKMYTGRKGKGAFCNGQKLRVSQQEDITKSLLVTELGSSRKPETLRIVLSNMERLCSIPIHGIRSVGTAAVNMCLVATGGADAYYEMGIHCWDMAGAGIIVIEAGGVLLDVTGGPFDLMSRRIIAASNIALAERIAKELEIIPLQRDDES
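Seeded CHO-M1 cells were dosed with compound at up to 46 uM, stimulated with carbachol for 30 min, then lysed in IP-One detection reagents. Higher IP1 lowers the TR-FRET signal.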
ALDH1A1 inh – qHTS Assay for Inhibitors of Aldehyde Dehydrogenase 1 (ALDH1A1). Aldehyde dehydrogenase 1A1 (Homo sapiens), P00352. Purified ALDH1A1, NADH fluorescence, propionaldehyde substrate. Potency, µM (doses to about 75.3 µM), for the others: top-dose activity, negative = inhibition, usual class: inhibitors. 7.3% of 220,000 active; active = well fitted inhibition curve with a large enough effect, not every such curve was filed as active; inconclusive = small, poorly fitted or top-dose-only effect, or another doubt; inactive = no such curve, though single readings can be large or run the other way;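 note: potency is the fitted concentration of half-maximal effect; plate controls were no enzyme wells and a reference inhibitor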
IMPase Li cell – qHTS Assay for Identifying the Cell-Membrane Permeable IMPase Inhibitors: Potentiation with Lithium; 0.35% of 210,000 active; Potency, µM (highest dose often 59.4 µM), for the others: top-dose activity, negative = IMPase inhibition, most hits filed as inhibitors; AID 1457, 2008; CHO-M1 cells, IP1 TR-FRET (IP-One), carbachol + lithium;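 note: IP1 builds up when IMPase is blocked and the TR-FRET signal falls; potency is the fitted concentration of half-maximal effect; plate controls were basal vehicle for no effect and high inhibitor control for full effect; nearly all actives have a fitted effect of over 50% in size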
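Lithium-sensitised IP1 accumulation assay; M1-expressing CHO cells treated 30 min at 37C with compound. Competitive antibody detection by time-resolved FRET followed a 10 min room-temperature lysis step.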
Numbers without * were called inactive; u = inconclusive; x = no result shown; [ ] = another dose, or the depositor's remark. Only some compounds are listed: those with a hit (about 11% of all), similar ones and a draw of the others. Unless noted, calls come from the whole dose curve; as a rule, active = well fitted curve in the direction sought with a large enough effect; inconclusive = small, poorly fitted or top-dose-only effect, or another doubt; inactive = no such curve, though single readings can be large; an effect the other way counts as inactive or inconclusive. Unless noted, % is set by controls: 0 for no effect and ±100 for the full control effect.

SMILES	PNC assembly inh	HPGD inh	NPSR antag	IMPase cell inh	ALDH1A1 inh	IMPase Li cell
S=c1[nH]nc(-c2ccncc2)n1/N=C/c1ccccc1	-28	32µM*	-8%[46.1 µM]	2	u	-3%
Cc1cccn2c(CN3CCNC(=O)CC3)c(C(=O)N(C)CCc3ccccc3)nc12	x	x	-5%	x	-1%	2%
COc1ccc(CN2C=C3C(=O)C(C)(OC(=O)CCc4ccccc4)C(=O)C=C3C=C2c2ccc(C#N)cc2)cc1 (configuration not stated)	x	-10%	-30%	x	3.5µM*	11%
O=C(/C=C/c1ccco1)NCC1CCCO1 (configuration not stated)	-11	u	-3%[46.1 µM]	-8	22µM*	-2%[38.3 µM]
CC1CCCCN1C(=O)CSc1ccc(-c2ccc(F)cc2)nn1 (configuration not stated)	u	22µM*	-12%[46.1 µM]	-8	u	0%[38.3 µM]
O=C(c1ccc2c3c(cccc13)CC2)N1CCOCC1	-21	11µM*	-7%[46.1 µM]	9	14µM*	-3%[38.3 µM]
CCOC(=O)CSc1nnc(Cn2nnc(-c3ccccc3)n2)n1CC	-22	-13%	0%[46.1 µM]	7	18%	12%[38.3 µM]
CCOc1cccc(C(=O)NCc2ccccc2)c1	x	x	-1%	x	1%	0%
Cc1nn(-c2ccccc2Cl)c(Cl)c1/C=N/Nc1cccc(C(=O)O)c1	-23	13µM*	-9%	-1	u	6%
Cc1ccc(Cn2nnnc2CN2CCC(NC(=O)c3ccc(Br)cc3)CC2)cc1	7	-1%	-14%	-1	-6%	22%
CC(=O)Nc1ccc(S(=O)(=O)N(C)CC(=O)OCC(=O)N2CCc3ccccc32)cc1	-3	-12%	u	1	8.9µM*	11%[38.3 µM]
Clc1c(-c2nnc3n2CCCCC3)sc2ccccc12	-26	2µM*	0%[46.1 µM]	5	-6%	-3%[38.3 µM]
Cn1nnc2sc3c(c2c1=O)CCCC3	u	32µM*	-2%[46.1 µM]	1	13µM*	11%[38.3 µM]
COc1ccc2c(c1)cc(C(=O)O)n2C	46	u	-13%[46.1 µM]	1	u	17%[38.3 µM]
COc1cccc(SCC2(O)CCN(C(=O)c3ccc(Cl)cc3)CC2)c1	x	x	3%	x	u	7%
Cc1cc(C)n2c(SCC(=O)Nc3cc(C)on3)nnc2n1	-100*	u	25%[46.1 µM]	-2	u	1%
Cc1nn(Cc2ccccc2)c(C)c1NC(=O)CSc1nnc(-c2cc(Cl)ccc2O)n1C	-14	28µM*	23%[46.1 µM]	10	u	32%[38.3 µM]
Cc1nc(N2CCCCC2)sc1C(=O)c1ccc(SCCO)c([N+](=O)[O-])c1	x	x	-34%	x	13µM*	15%
Cc1cc(C)c(O)c(-c2cc(C(=O)Nc3ccc(S(=O)(=O)N4CCOCC4)cc3)[nH]n2)c1	-3	-7%	13µM*	15	-16%	55%[38.3 µM]
CCOC(=O)c1c(CSC(=N)N)n(-c2ccc(C)cc2)c2cc(Br)c(OC(C)=O)cc12	57	-20%	10µM*	1	14%	8%[38.3 µM]
O=C(CCCCCn1c(=S)[nH]c2ccccc2c1=O)N1CCOCC1	11	14µM*	-6%[46.1 µM]	7	4%	u
Cc1cccc(N=N/C(=C\O)C(=O)c2ccc(Br)cc2)c1	x	x	u	x	u	14%
O=C(C1CCCN(Cc2ccccc2Br)C1)N1CCCCC1 (configuration not stated)	-17	25µM*	-5%[46.1 µM]	u	-16%	16%[38.3 µM]
N#CCCn1c(C(C#N)(CCC#N)CCC#N)nc2ccccc21	u	-6%	2%[46.1 µM]	20	2%	14%[38.3 µM]
CCN1/C(=C/C=C/C=C/c2sc3ccccc3[n+]2CC)Sc2ccccc21	51	-28%	7.9µM*	x	u	-3%
SMILES	PNC assembly inh	HPGD inh	NPSR antag	IMPase cell inh	ALDH1A1 inh	IMPase Li cell
COC(=O)CSc1nc2cc3c(cc2cc1C)OCCO3	u	-3%	-7%[46.1 µM]	-1	-3%	-3%[38.3 µM]
c1ccc(C[n+]2csc3ccccc32)cc1	32	14µM*	-14%[46.1 µM]	8	2.2µM*	6%[38.3 µM]
COc1cc(/C=N/Nc2ncc(C(F)(F)F)cc2Cl)cc(OC)c1O	-16	14µM*	-9%	x	-24%	7%
O=C(c1ccco1)N1CCN(C(=O)C2CC2)CC1	-6	-4%	12%	x	-11%	-2%
CCOC(=O)CSc1nc(N)c2c3c(sc2n1)CCCC3	-2	-19%	-13%[46.1 µM]	-5	9%	-9%[38.3 µM]
CCOC(=O)c1c(NC(=O)c2cccs2)sc(CC)c1-c1cccs1	u	u	u	-2	u	38%[38.3 µM]
N[C@@H](Cc1ccc(O)c(O)c1)C(=O)O	x	-17%	x	-2[20.6 µM]	-5%[20.9 µM]	5%
CCOc1ccccc1C(=O)N1CCN=C1SC	17	-1%	-15%[46.1 µM]	2	4%	-21%[38.3 µM]
Cc1noc(NS(=O)(=O)c2ccc(NC(=O)COc3ccccc3Br)cc2)c1C	x	x	x	-6	x	x
CC1=CC(=O)C(C(C)C)=C/C1=N/OS(=O)(=O)c1ccccc1	x	x	4µM*	x	x	x
CCOc1cccc(N2C(=O)CC(NNC(=O)c3ccc(Br)o3)C2=O)c1 (configuration not stated)	x	x	-20%	x	11µM*	x
Oc1ccccc1C=NCC(O)c1ccccc1 (configuration not stated)	26	-20%	9%	x	15%	-6%
CCOc1ccc(CC(=O)NNC(=S)Nc2ccccc2)cc1Br	65	-15%	-6%[46.1 µM]	-7	32µM*	24%[38.3 µM]
Cc1cc2oc(=O)cc(-c3ccccc3)c2c(C)c1-c1sccc1C=O	x	40µM*	x	x	u	13%
CN1C(=O)c2ccc(N3CCCC3)cc2C1=O	27	-30%	-8%[46.1 µM]	3	u	-5%[38.3 µM]
Fc1ccccc1CN1CCCCCCC1	u	-7%	-4%[46.1 µM]	5	14µM*	58%[38.3 µM]
COc1ccc(Cc2[nH]n3c(=O)cc(C)nc3c2-c2ccccc2)cc1	x	x	-22%	x	3%	14%
O=C(Nc1ccccc1)N1CCCc2ccccc21	-100*	-28%	-3%[46.1 µM]	-6	5%	6%
COc1cccc(NC(=O)Cc2nnc(SCC(=O)c3ccccc3)n2C)c1	230	32µM*	-9%[46.1 µM]	4	8.9µM*	2%
CCOc1cccc2oc(-c3ccccc3Cl)cc(=O)c12	x	45µM*	x	x	-10%	21%
Cc1cc(C(=O)CSc2nnc(-c3ccc(F)cc3)o2)c(C)n1CC1COc2ccccc2O1 (configuration not stated)	35	-10%	-16%[46.1 µM]	8	-3%	10%[38.3 µM]

Assay outcomes from PubChem BioAssay.
